PAX8 reporter: lowers PAX8-driven luciferase in RMG-I cells; AID 652154; RMG-I TPO-luciferase reporter, SteadyGlo, 24 h; inhibition, % at 12.6 µM; 360,000 compounds, 1.2% hits;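 active = mean replicate inhibition at least 60% with every replicate also reaching 60%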;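 also: luciferase light reporting Pax8 driven TPO promoter activity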
Mdm2-MdmX inh: human Mdm2/MdmX binding inhibition | AID 485346 | 330,000 compounds, 3% hits | SaOS-2 split-luciferase Mdm2/MdmX complementation, luminescence | O15151+Q00987 | inhibition, % at 8 µM;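 active = inhibition of at least 50% at 8 µM in the primary screen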
Target sequence (O15151 whole entry, looked up): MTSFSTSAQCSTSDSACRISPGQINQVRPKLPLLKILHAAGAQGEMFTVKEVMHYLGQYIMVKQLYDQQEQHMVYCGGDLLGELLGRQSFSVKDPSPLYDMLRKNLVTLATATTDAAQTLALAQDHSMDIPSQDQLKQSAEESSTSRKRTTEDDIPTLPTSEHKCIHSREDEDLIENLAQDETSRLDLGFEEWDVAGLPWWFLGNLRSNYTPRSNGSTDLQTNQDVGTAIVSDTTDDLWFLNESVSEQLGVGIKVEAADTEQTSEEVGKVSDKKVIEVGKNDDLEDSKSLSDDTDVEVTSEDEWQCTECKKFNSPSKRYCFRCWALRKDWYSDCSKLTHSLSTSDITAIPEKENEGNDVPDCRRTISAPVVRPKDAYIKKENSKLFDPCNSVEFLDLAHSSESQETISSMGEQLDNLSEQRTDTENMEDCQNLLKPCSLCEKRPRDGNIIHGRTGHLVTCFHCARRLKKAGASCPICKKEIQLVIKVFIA
Target sequence (Q00987 whole entry, looked up): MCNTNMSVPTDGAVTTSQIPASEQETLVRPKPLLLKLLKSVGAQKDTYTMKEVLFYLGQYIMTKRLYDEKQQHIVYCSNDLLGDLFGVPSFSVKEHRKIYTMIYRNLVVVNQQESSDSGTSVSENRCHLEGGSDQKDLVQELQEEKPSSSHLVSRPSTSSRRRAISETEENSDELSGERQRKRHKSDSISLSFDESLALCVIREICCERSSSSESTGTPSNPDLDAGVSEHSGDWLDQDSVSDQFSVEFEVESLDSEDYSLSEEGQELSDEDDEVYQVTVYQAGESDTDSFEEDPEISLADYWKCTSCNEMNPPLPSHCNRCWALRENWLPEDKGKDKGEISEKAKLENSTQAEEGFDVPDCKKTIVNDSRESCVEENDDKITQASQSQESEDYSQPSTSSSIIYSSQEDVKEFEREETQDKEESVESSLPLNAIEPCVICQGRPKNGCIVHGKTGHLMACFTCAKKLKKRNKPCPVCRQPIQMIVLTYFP
Shn3 inh set2: inhibitors of Schnurri-3 3'UTR reporter in osteoblasts; AID 588674; Clone20 osteoblast Shn3 3'UTR firefly luciferase, 24 h; 360,000 compounds, 0.52% hits; inhibition, % at 12.5 µM;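 active = mean inhibition of at least 75% with every replicate also reaching 75%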
CSC inhib: blocks cancer stem cells. 300,000 compounds, 1.1% hits. inhibition, % at 7.5 µM. AID 2717. cancer stem cell-like cells viability, luminescence; in the data active = inhibition above about 75%; tested in HMLE shEcad cells
Gli-Sufu antag: antagonists of Gli-Sufu signaling; inhibition, % at 5 µM; Sufu-KO-LIGHT fibroblasts, Gli luciferase reporter luminescence; AID 588413; 340,000 compounds, 0.74% hits;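 active = inhibition above about 55%, limit read from the data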
Beta cell apopt: blocks beta cell apoptosis; INS-1E cytokine-induced death, ATP luminescence, 48 h; percent of positive-control rescue, neutral wells zero; protection from apoptosis, % (test concentration not listed); 300,000 compounds, 0.8% hits; AID 435005;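 active = Every replicate reaches about 75%, or at least half do and their mean reaches it too, limit read from the data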;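 also: higher means more ATP so stronger rescue from cytokine killing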
Hits are given with their value; - = inactive; ? = inconclusive; . = no result shown. An excerpt weighted towards active compounds, which were near 4% of everything screened.

SMILES	PAX8 reporter	Mdm2-MdmX inh	Shn3 inh set2	CSC inhib	Gli-Sufu antag	Beta cell apopt
COc1ccc(-c2ccccc2[C@H]2[C@@H](C#N)N(C(=O)C3CCCC3)[C@H]2CO)cc1	-	.	.	.	.	.
C=CCc1c(C)nc(C)nc1N/N=C/c1ccc(N(C)C)cc1	.	-	-	-	-	99.8
O=C1/C(=C\c2ccco2)SC(=S)N1c1ccc(O)cc1	91	-	-	-	-	-
CCCC(=O)N(CCN(C(=O)CCC)c1ccccc1)c1ccccc1	.	-	-	-	-	78.8
C/C=C/c1ccc([C@@H]2[C@@H](CO)N(C(C)=O)[C@@H]2CN(C)S(C)(=O)=O)cc1	-	.	.	.	.	.
C[C@H](CO)N1C[C@H](C)[C@@H](CN(C)S(=O)(=O)c2ccccc2F)Oc2ncc(C#Cc3ccccc3)cc2C1=O	-	.	.	.	.	.
C/C(=N\NC(=O)c1ccc(C)cc1)c1c(C)[nH]n(-c2ccccc2)c1=O	-	-	-	-	-	91.4
CC(C)NC(=O)N(C)C[C@@H]1Oc2c(cccc2N(C)C)C(=O)N([C@H](C)CO)C[C@H]1C	-	.	.	.	.	.
CCOC(=O)C(=Cc1ccc(F)cc1)C(=O)OCC	.	-	.	96	.	-
C[C@@H]1CN([C@@H](C)CO)C(=O)c2cc(NC(=O)Nc3ccc(C(F)(F)F)cc3)ccc2O[C@@H](C)CCCCO[C@@H]1CN(C)Cc1ccncc1	83	.	.	.	.	.
CN(C)C(=O)C[C@@H]1C[C@H]2c3cc(NC(=O)NC4CCCCC4)ccc3O[C@H]2[C@@H](CO)O1	-	.	.	.	.	.
CC(OC(=O)/C=C/c1cccs1)C(=O)Nc1ccc(S(N)(=O)=O)cc1 (stereo not given)	-	-	.	-	-	-
O=C(Cc1ccc(NC(=O)C2CCN(C(=O)C3CCCCC3)CC2)cc1)Nc1ccc(C(=O)N2CCOCC2)cc1	68	.	-	.	-	.
Cc1ccccc1Oc1nc(-c2ccccn2)nc2ccccc12	-	-	-	-	-	88
Nc1ccc(N2CCN(c3ccc(Cl)c(Cl)c3)CC2)cc1	-	-	-	92.4	-	-
C[C@H]1CCCCO[C@H](CN(C)C(=O)Nc2ccc(C(F)(F)F)cc2)[C@@H](C)CN([C@@H](C)CO)C(=O)c2cc(NC(=O)CCC(F)(F)F)ccc2O1	87	.	.	.	.	.
COc1cc(C=C(c2nc3ccccc3s2)c2nc3ccccc3s2)ccc1O	-	-	-	94	-	-
CCCC(=O)Nc1ccc(Cl)c(NC(=S)NC(=O)c2cc3ccccc3o2)c1	73	-	-	-	-	-
COc1ccccc1C#Cc1ccc2c(c1)O[C@H](CN(C)Cc1cncnc1)[C@H](C)CN([C@H](C)CO)S2(=O)=O	-	.	.	.	.	.
CC(=O)Nc1ccc(S(=O)(=O)c2ccnc3cc(Cl)ccc23)cc1	110	.	-	.	.	.
COCC(=O)N(C)C[C@@H]1Oc2cc(C#CCC3CCCC3)ccc2S(=O)(=O)N([C@@H](C)CO)C[C@@H]1C	74.0	.	.	.	.	.
C[C@@H]1C[C@@H]2OC(=O)[C@]3(C)[C@H]2[C@@H](OC3(C)O)[C@]2(C)C(=O)C=C[C@H]12 (stereo not given in full)	-	-	-	-	-	-
CCOCCCNc1ncnc2c1[nH]c1ccccc12	.	-	-	-	-	78
C[C@H]1CCCCO[C@H](CN(C)Cc2ccncc2)[C@@H](C)CN([C@@H](C)CO)C(=O)c2cc(NC(=O)Nc3ccc(C(F)(F)F)cc3)ccc2O1	-	.	.	.	.	.
COc1ccccc1/C=N/NC(=O)c1ccc(C)nc1	-	-	-	-	-	-
SMILES	PAX8 reporter	Mdm2-MdmX inh	Shn3 inh set2	CSC inhib	Gli-Sufu antag	Beta cell apopt
O=C(Nc1ccc2c(c1)[C@@H]1C[C@@H](CC(=O)N3CCc4ccccc4C3)O[C@H](CO)[C@@H]1O2)C1CCC1	-	.	.	.	.	.
C[C@@H]1CCCCO[C@@H](CN(C)C(=O)Nc2ccc(C(F)(F)F)cc2)[C@H](C)CN([C@@H](C)CO)C(=O)c2cc(NC(=O)Nc3ccc(C(F)(F)F)cc3)ccc2O1	77	.	.	.	.	.
Cc1ccc(Sc2c(O)c3ccccc3n(C)c2=O)cc1	-	.	-	.	-	.
COc1cc(C2c3[nH]c4ccccc4c3C[C@@H]3C(=O)N(Cc4ccco4)CC(=O)N23)cc(OC)c1OC (stereo not given in full)	-	-	-	-	-	-
O=S(=O)(c1cccc2ccccc12)N1CCCCC1	-	-	-	.	-	.
Oc1c(Cl)cc(Cl)cc1C1Nc2ccccc2-n2cccc21 (stereo not given)	-	-	-	-	-	-
C[C@@H]1CN([C@H](C)CO)C(=O)Cc2cc(NC(=O)Nc3ccc(C(F)(F)F)cc3)ccc2O[C@@H]1CN(C)S(C)(=O)=O	-	.	.	.	.	.
CCC(=O)OCC(=O)c1c(N)n(Cc2ccccc2)c(=O)n(C)c1=O	.	-	-	-	-	-
COc1ccc(CN(C)C[C@H]2Oc3ccc(NC(=O)Nc4ccc(F)cc4)cc3CC(=O)N([C@@H](C)CO)C[C@@H]2C)cc1	-	.	.	.	.	.
CSc1ccc(C=NNc2ccc(S(=O)(=O)Nc3ccccc3C(=O)O)cc2[N+](=O)[O-])cc1	-	-	-	-	-	-
C#CCOCCOCCOCCNc1nc(N2CCN(C(=O)CCCCCCCCCCNC(=O)[C@H](CO)n3cc(CCCCCN)nn3)CC2)nc(N2CCN(C(=O)CCCCCCCCCCNC(=O)[C@H](CCCN=C(N)N)n3cc(C[C@@H](C)CC)nn3)CC2)n1	.	-	.	-	.	88.7
CN1C(=O)c2cc(NC(=O)Cc3cccs3)ccc2OC[C@H]2O[C@H](CC(=O)NCC3CC3)CC[C@H]21	-	.	.	.	.	.
COc1cccc(-c2ccc3c(c2)[C@@H]2[C@@H](CCN2S(=O)(=O)c2ccccc2OC)[C@H](CO)N3C)c1	84	.	.	.	.	.
CCOc1ccc(-c2ccc(SC)nn2)cc1	75.0	-	-	-	-	-
COc1ccccc1-c1cn(CC[C@@H]2CC[C@H](NC(=O)CCN3CCCCC3)[C@@H](CO)O2)nn1	-	.	.	.	.	.
c1ccc(-c2c(-c3ccccc3)n(Cc3ccco3)c3ncnc(NCCCn4ccnc4)c23)cc1	.	-	-	133	-	-
CC=Cc1ccc2n(c1=O)C[C@H]1[C@H](CO)[C@@H](C(=O)NCCN3CCCC3)N(C(=O)NCCC)[C@@H]21 (mixture of isomers)	-	.	.	.	.	.
O=C(Cc1ccc(Cl)cc1)c1c[nH]c(C(=O)NCc2cccnc2)c1	-	-	-	-	-	106.5
O=[N+]([O-])c1cc(S(=O)(=O)Nc2ccccc2)ccc1-n1nnc2ccccc21	.	-	-	-	-	-
N#C[C@H]1[C@@H](c2ccc(C#Cc3ccc(F)cc3)cc2)[C@H](CO)N1C(=O)C1CCCC1	86.9	.	.	.	.	.
COC(=O)C1=C(C)N(Cc2ccccc2)C(=NCc2cc(OC)c(OC)c(OC)c2)N[C@H]1c1ccccc1	.	-	-	-	-	-
COc1ccc(NS(=O)(=O)c2cc(-c3cnc(C4CC4)o3)ccc2C)cc1	-	-	-	79.9	-	-
CCOC(=O)CSc1nc(C(C)C)nc2sc(C)c(C)c12	-	-	-	.	-	-
O=C(Nc1ccccc1)N[C@@H]1CC[C@H](CCNS(=O)(=O)c2cccc(F)c2)O[C@@H]1CO	-	.	.	.	.	.
O=C(/C=C/c1ccccn1)c1cc(Cl)cc(Cl)c1O	63.3	-	-	?	-	-

High-throughput results (PubChem)
